# Inconclusive results are not listed. Active and inactive are the calls of the source.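 Rule for the calls, unless noted: active = normalized viability below 100% at a tested concentration; inactive = the rest.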
# Experiments:
# [1] = viability loss in pontine glioma line – cell-based, SU-DIPG-XVII, MIPE5.0, CellTiter-Glo, qHTS, dose response (AID 1347060; cut-off not given, nearly all actives have AC50 up to about 26 µM;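 note: cells exposed to compound for 48 hours before viability readout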); conditions: CellTiter-Glo ATP luminescence
# [2] = viability loss in pontine glioma line – cell-based, JHH-DIPG-1, MIPE4.0, CellTiter-Glo, qHTS, dose response (AID 1347062; cut-off not given, nearly all actives have AC50 up to about 27 µM;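 note: cells exposed to compound for two days before readout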); conditions: JHH-DIPG-1 viability, CellTiter-Glo ATP luminescence
# [3] = viability loss in pontine glioma line – cell-based, SU-DIPG-XIII, MIPE5.0, CellTiter-Glo, qHTS, dose response (AID 1347064; cut-off not given, nearly all actives have AC50 up to about 23 µM;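 note: cells exposed to compound for 48 hours before the viability read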); conditions: CellTiter-Glo ATP luminescence
# [4] = viability loss in pontine glioma line – cell-based, SU-DIPG-XXV, MIPE5.0, CellTiter-Glo, qHTS, dose response (AID 1347065; cut-off not given, nearly all actives have AC50 up to about 26 µM;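 note: cells exposed to compound for 48 hours before ATP readout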); conditions: CellTiter-Glo ATP luminescence
# [5] = growth inhibition of DIPG cells – cell-based, MIPE4.0 library, CellTiter-Glo luminescence, qHTS (AID 1347066; cut-off not given, nearly all actives have AC50 up to about 30 µM;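 note: cells exposed to compound for 48 hours before readout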); conditions: SU-DIPG-VI viability, CellTiter-Glo ATP luminescence
# [6] = JHH-DIPG-1 glioma cell viability, MIPE5.0 library, CellTiter-Glo luminescence, qHTS (AID 1347067; cut-off not given, nearly all actives have AC50 up to about 26 µM;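 note: cells exposed to compound for 48 hours before readout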); conditions: JHH-DIPG-1 glioma viability, CellTiter-Glo ATP luminescence
# [7] = growth inhibition of DIPG cells – cell-based, MIPE5.0 library, qHTS (AID 1347068; cut-off not given, nearly all actives have IC50 up to about 30 µM;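 note: cells exposed to compound for 48 hours before viability readout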); conditions: SU-DIPG-XXV viability
# [8] = viability loss with induced miR-34 in A549 – imaging, A549 dox-inducible miR-34, nuclei and caspase counts, primary screen (AID 1347080;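 active = compounds whose cell count with miR-34 switched on is under 0.7 times the count with it off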); conditions: A549 miR-34 inducible, Hoechst nuclei count, 48 h
# [9] = compounds altering HSF1 focus formation in cells – imaging, Selleck Cancer Library (AID 1347162; in the data active = plate-normalised HSF1 focus index below about 0.46); conditions: human cells, HSF1 nuclear foci imaging, at 10 µM; SSMD: measured here: HSF1 foci SSMD mean; cell count: measured here: cell number; plate-normalised HSF1 focus index: stronger effect = lower value
# [10] = MELAS cybrid and Rieske KO viability enhancers – cell-based, MELAS cybrids, Rieske KO mouse fibroblasts, CellTiter-Glo, primary screen (AID 1508586;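 active = mean z-score across replicates of 1.96 or higher in either the MELAS or the Rieske mutant cell line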;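 note: z relative to plate mean and SD of compound and empty wells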); conditions: low glucose
# [11] = drug combination growth inhibition, ovarian cancer – cell-based, oncology-focused library, rucaparib conditional, profiling panel (AID 1508598); conditions: patient-derived ovarian cancer cells, CellTiter-Glo viability, 144 h, stronger effect = lower value
# [12] = growth inhibition, single agent or in combination, cell-based, chromothripsis tumors, cisplatin or BGB combos (AID 1671449; in the data active = inhibition above about 80%;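 note: cells exposed for 96 hours; 0% = vehicle DMSO and 100% = killing by high DMSO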); conditions: LFS_MB_P medulloblastoma cells
# [13] = growth inhibition, single agent and combos, cell-based, chromothripsis tumors, cisplatin or BGB combos (AID 1671450; in the data active = inhibition above about 80%;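 note: cells exposed to compound for four days; 0% = vehicle DMSO and 100% = cell killing by high DMSO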); conditions: HDN33 neuroblastoma cells, stronger effect = higher value
# [14] = growth inhibition, single agents and combos, ICB984, cell-based, cisplatin or BGB combos, synergistic combos for chromothripsis tumors (AID 1671451; call rule not given here;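 note: cells exposed for 96 hours before readout; 0% = vehicle DMSO and 100% = killing by high DMSO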); conditions: ICB984 medulloblastoma cells, drug combinations, stronger effect = higher value
# [15] = growth inhibition, single agents and combos, HTB85, cell-based, BGB or cisplatin IC20 combos, synergistic combos for chromothripsis tumors (AID 1671453; in the data active = inhibition above about 80%;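 note: cells exposed for 96 hours before readout; 0% = vehicle DMSO and 100% = high DMSO killing control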); conditions: HTB85 osteosarcoma cells, drug combinations, stronger effect = higher value
# [16] = growth inhibition, MDA-MB-436, cell-based, BGB or cisplatin combos, synergistic combos for chromothripsis tumors (AID 1671458; call rule not given here;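 note: cells exposed for 96 hours; 0% = vehicle DMSO and 100% = killing by high DMSO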); conditions: MDA-MB-436 breast carcinoma growth inhibition, drug combinations, stronger effect = higher value
# [17] = BT084 cell growth, single and combined drugs, ICGC_MB145, cisplatin and BGB IC40 combos (AID 1671461; in the data active = inhibition above about 80%;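 note: cells exposed to drugs for 96 hours; 0% = vehicle DMSO and 100% = high DMSO full killing control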); conditions: BT084 medulloblastoma cells, drug combinations, stronger effect = higher value
# [18] = RCMB18 cell growth, single agent and combined, cisplatin and BGB IC40 combos (AID 1671462; in the data active = inhibition above about 80%;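 note: cells exposed to compound for four days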); conditions: RCMB18 medulloblastoma cells, stronger effect = higher value
smiles,measurement,setting,value
Nc1ccccc1NC(=O)c1ccc(CNc2nccc(-c3cccnc3)n2)cc1,AC50,[1],2.63 µM (active)
same,AC50,[2],1.48 µM (active)
same,AC50,[3],1.48 µM (active)
same,AC50,[4],0.59 µM (active)
same,AC50,[5],1.18 µM (active)
same,AC50,[6],1.18 µM (active)
same,IC50,[7],2.63 µM (active)
same,fold change,"[8]; stronger effect = lower value, cell number ratio, induced over uninduced",1.16 (inactive)
same,fold change,[8]; measured here: relative caspase fold change +Dox/-Dox,0.733
same,cell count,"[8]; measured here: total cells with miR-34 induction, stronger effect = lower value",1740
same,cell count,[8]; measured here: total cells without miR-34 induction,1500
same,SSMD,[9],2.12
same,cell count,[9],7260
same,plate-normalised HSF1 focus index,[9],1.13 (inactive)
same,z-score,"[10]; MELAS cybrid survival, CellTiter-Glo 48 h, stronger effect = higher value",-0.546 (inactive)
same,z-score,"[10]; Rieske KO mouse fibroblast survival, CellTiter-Glo 72 h",-2.11
same,viability,"[11]; at 0.000305 µM, OCI-C5x cells, with rucaparib 10 µM, 100% = cells with rucaparib alone",107% (inactive)
same,viability,"[11]; at 0.000305 µM, OCI-C5x cells, without rucaparib",111% (inactive)
same,viability,"[11]; at 0.000305 µM, OCI-P5x cells, with rucaparib 20 µM, 100% = cells with rucaparib alone",122% (inactive)
same,viability,"[11]; at 0.000305 µM, OCI-P5x cells, without rucaparib",119% (inactive)
same,viability,"[11]; at 0.00122 µM, OCI-C5x cells, with rucaparib 10 µM, 100% = cells with rucaparib alone",112% (inactive)
same,viability,"[11]; at 0.00122 µM, OCI-C5x cells, without rucaparib",110% (inactive)
same,viability,"[11]; at 0.00122 µM, OCI-P5x cells, with rucaparib 20 µM, 100% = cells with rucaparib alone",110% (inactive)
same,viability,"[11]; at 0.00122 µM, OCI-P5x cells, without rucaparib",116% (inactive)
same,viability,"[11]; at 0.00488 µM, OCI-C5x cells, with rucaparib 10 µM, 100% = cells with rucaparib alone",118% (inactive)
same,viability,"[11]; at 0.00488 µM, OCI-C5x cells, without rucaparib",115% (inactive)
same,viability,"[11]; at 0.00488 µM, OCI-P5x cells, with rucaparib 20 µM, 100% = cells with rucaparib alone",107% (inactive)
same,viability,"[11]; at 0.00488 µM, OCI-P5x cells, without rucaparib",108% (inactive)
same,viability,"[11]; at 0.0195 µM, OCI-C5x cells, with rucaparib 10 µM, 100% = cells with rucaparib alone",119% (inactive)
same,viability,"[11]; at 0.0195 µM, OCI-C5x cells, without rucaparib",117% (inactive)
same,viability,"[11]; at 0.0195 µM, OCI-P5x cells, with rucaparib 20 µM, 100% = cells with rucaparib alone",101% (inactive)
same,viability,"[11]; at 0.0195 µM, OCI-P5x cells, without rucaparib",96.7% (active)
same,viability,"[11]; at 0.0781 µM, OCI-C5x cells, with rucaparib 10 µM, 100% = cells with rucaparib alone",110% (inactive)
same,viability,"[11]; at 0.0781 µM, OCI-C5x cells, without rucaparib",101% (inactive)
same,viability,"[11]; at 0.0781 µM, OCI-P5x cells, with rucaparib 20 µM, 100% = cells with rucaparib alone",103% (inactive)
same,viability,"[11]; at 0.0781 µM, OCI-P5x cells, without rucaparib",94.4% (active)
same,viability,"[11]; at 0.313 µM, OCI-C5x cells, with rucaparib 10 µM, 100% = cells with rucaparib alone",67.3% (active)
same,viability,"[11]; at 0.313 µM, OCI-C5x cells, without rucaparib",71.1% (active)
same,viability,"[11]; at 0.313 µM, OCI-P5x cells, with rucaparib 20 µM, 100% = cells with rucaparib alone",72% (active)
same,viability,"[11]; at 0.313 µM, OCI-P5x cells, without rucaparib",77.1% (active)
same,viability,"[11]; at 1.25 µM, OCI-C5x cells, with rucaparib 10 µM, 100% = cells with rucaparib alone",6.09% (active)
same,viability,"[11]; at 1.25 µM, OCI-C5x cells, without rucaparib",5.69% (active)
same,viability,"[11]; at 1.25 µM, OCI-P5x cells, with rucaparib 20 µM, 100% = cells with rucaparib alone",15.2% (active)
same,viability,"[11]; at 1.25 µM, OCI-P5x cells, without rucaparib",19.7% (active)
same,viability,"[11]; at 5 µM, OCI-C5x cells, with rucaparib 10 µM, 100% = cells with rucaparib alone",5.71% (active)
same,viability,"[11]; at 5 µM, OCI-C5x cells, without rucaparib",5.7% (active)
same,viability,"[11]; at 5 µM, OCI-P5x cells, with rucaparib 20 µM, 100% = cells with rucaparib alone",9.81% (active)
same,viability,"[11]; at 5 µM, OCI-P5x cells, without rucaparib",8.93% (active)
same,inhibition,"[12]; at 0.5 µM, stronger effect = higher value",2.35% (inactive)
same,inhibition,"[12]; measured here: combination with BGB IC20, at 0.005 µM",-20.9%
same,inhibition,"[12]; measured here: combination with BGB IC40, at 0.005 µM",-59.1%
same,inhibition,"[12]; measured here: combination with BGB IC40, at 0.05 µM",-23.9%
same,inhibition,"[12]; measured here: combination with cisplatin, at 0.5 µM, stronger effect = higher value",45.4%
same,inhibition,"[12]; measured here: combination with cisplatin, at 5 µM, stronger effect = higher value",109%
same,inhibition,"[13]; BGB combo, at 5 µM",98.8%
same,inhibition,[13]; at 0.5 µM,51.5% (inactive)
same,inhibition,"[13]; cisplatin combo, at 5 µM",100%
same,inhibition,"[13]; measured here: with BGB IC20 combination, at 0.5 µM",59.9%
same,inhibition,"[13]; measured here: with cisplatin IC20 combination, at 0.5 µM",50.6%
same,inhibition,"[13]; single agent, at 5 µM",99.4%
same,inhibition,"[14]; BGB IC20 combo, at 0.005 µM",8.79%
same,inhibition,"[14]; BGB IC40 combo, at 0.005 µM",19.9%
same,inhibition,"[14]; BGB IC40 combo, at 0.05 µM",92.5%
same,inhibition,[14]; at 0.5 µM,-29.5% (inactive)
same,inhibition,"[14]; cisplatin combo, at 0.05 µM",92.7%
same,inhibition,"[14]; cisplatin combo, at 0.5 µM",-33.3%
same,inhibition,"[14]; cisplatin combo, at 5 µM",-7.7%
same,inhibition,"[14]; measured here: 5 uM single agent, at 5 µM",-12.8%
same,inhibition,[15]; at 0.5 µM,18.4% (inactive)
same,inhibition,"[15]; measured here: with BGB IC20, at 0.5 µM",20.6%
same,inhibition,"[15]; measured here: with BGB IC20, at 5 µM",98.9%
same,inhibition,"[15]; measured here: with cisplatin IC20, at 0.5 µM",17.4%
same,inhibition,"[15]; measured here: with cisplatin IC20, at 5 µM",99.2%
same,inhibition,"[15]; single agent, at 5 µM",99.2%
same,inhibition,[16]; at 0.5 µM,23.7% (inactive)
same,inhibition,"[16]; measured here: BGB combination, at 0.5 µM",20.7%
same,inhibition,"[16]; measured here: BGB combination, at 5 µM",64.6%
same,inhibition,"[16]; measured here: cisplatin combination, at 0.5 µM",9.8%
same,inhibition,"[16]; measured here: cisplatin combination, at 5 µM",64%
same,inhibition,[17]; at 0.5 µM,50.1% (inactive)
same,inhibition,"[17]; cisplatin combination, at 0.5 µM",50.8%
same,inhibition,"[17]; cisplatin combination, at 5 µM",83.4%
same,inhibition,"[17]; measured here: BGB IC40 combination 0.05 uM, at 0.05 µM",-5.63%
same,inhibition,"[17]; single agent, at 5 µM",99.8%
same,inhibition,[18]; at 0.5 µM,56.4% (inactive)
same,inhibition,"[18]; cisplatin combo, at 5 µM",95.3%
same,inhibition,"[18]; measured here: BGB IC40 combination, at 0.05 µM",-6.4%
same,inhibition,"[18]; measured here: combination with cisplatin, at 0.5 µM",76.3%
same,inhibition,"[18]; single agent, at 5 µM",94.7%

# — PubChem BioAssay
